Assay results: PubChem BioAssay (EPA / NIEHS)
Calls of active or inactive are those of the source. The calls were made as follows: active = hit-call score of the fitted dose curve at least 0.9, where 1 is the maximum; inactive = score below 0.9.

The compounds below were run on Thyroid Hormone Responsive (THRSP), THRSP (gene 7069) (assay: LTEA_HepaRG_THRSP: Life Technologies and Expression Analysis (LTEA) Assay for Thyroid Hormone Responsive (THRSP) using HepaRG (AID 2283536)). Settings: mRNA level, 48 h; actives raise or lower the signal.
Method: LTEA_HepaRG is a cell based, multiplexed-readout assay that uses HepaRG, a human liver cell line, with measurements taken at 48 hours after chemical dosing on a 96-well plate.LTEA_HepaRG_THRSP is one of 102 assay component(s) measured in the LTEA HepaRG cell culture assay. It is a marker of NR mediated metabolism.Data from the assay component LTEA_HepaRG_THRSP was analyzed into 1 endpoint. This assay endpoint, LTEA_HepaRG_THRSP, was analyzed with bidirectional fitting relative to DMSO as the negative control and baseline of activity. Using a type of inducible reporter, measures of mRNA induction for gain or loss-of-signal activity can be used to understand regulation of transcription factor activity. To generalize the intended target to other relatable targets, this assay endpoint is annotated to the growth factor intended target family, where the subfamily is NR mediated metabolism.
A total of 1060 chemcials from the ToxCast library were tested in eight-point concentration-response experiments. Cell culture and cytotoxicity assays were conducted at Thermo Fisher Scientific's Custom Services facility (Madison, WI). A single lot of human HepaRG cells (Thermo Fisher Scientific, Frederick, MD) was used for the cell culture experiments. 96-well format collagen type I coated plates of human HepaRG cells were prepared using established methods. Briefly, cryopreserved HepaRG cells were thawed, plated at a density of approximately 100,000 cells/well in HepaRG Thaw, Plate, and General Purpose media (HPRG770, Thermo Fisher Scientific), and incubated for 48 hours. 0.5% DMSO was selected as vehicle control to balance the requisite need of DMSO in HepaRG cultures to maintain differentiation (for example, baseline metabolism, proportions of hepatocytes vs. cholangiocytes), while enabling further hepatic receptor pathway activation (for example, PXR and CAR) in response to chemical exposure. 48 hours after plating, the culture medium was replaced with HepaRG Serum-Free Incudtion Media. Cells were exposed to each test chemical in duplicate and maintained in CO2 incubators for another 48 hours. Chemical plates were thawed to room temperature and 200x concentrations of treatment groups were prepared. 8-point conentration-reponse curves were made with the highest exposure at 100 uM, followed by half-log dilutions, all in 0.5% DMSO. Each test plate contained variouse controls, induction positive controls (1mM phenobarbital), cytotoxicity positive controls ([…] aflatoxin B1), vehicle controls (0.5% DMSO), and total lysis controls (0.5% DMSO). Cell morphology images were taken using an Essen IncuCyte FLR automated microscope, with six 96-well plates imaged in about 24 minutes. Images were captured and exported and JPEG files. Spent culture media was transfered to black-well plates for the LDH assay, and remaining media was sorted at -80 C for later use. Cells were treated with RLT buffer and frozen until shipped for gene expression analysis. Total RNA was isolated from the cell suspension in 75 uL of Buffer RLT (Qiagen, Germantown, MD 20874) by Quintiles/Expression Analysis (Durham, NC) using a custom isolation procedure. Total RNA from each plate well was transferred to a preamplification plate. Fluidigm's 96.96 Dynamic ArrayTM (Fluidigm, Amsterdam, the Netherlands) technology was used for gene expression analyses by quantitative reverse transcription polymerase chain reaction (qRT-PCR, performed by Quintiles/Expression Analysis, Durham, NC)89. Standard TaqManTM Assays (Applied Biosystems/ThermoFisher Scientific, Foster City, CA) were used to assess the expression of 93 genes selected based on their selectivity and sensitivity to important hepatic receptors known to be modulated by environmental chemicals; importance in human hepatocyte functionality; and hepatotoxicity. […]

Row | Compound | outcome | AC50
1 | CCCCCCCCCCCCCCC | inactive | –
2 | N=C(N)c1ccc(OCCCCCOc2ccc(C(=N)N)cc2)cc1 | – | 8.04 µM (active)
3 | Cc1[nH]nc2c1N=C(c1ccccc1Cl)c1cc([N+](=O)[O-])ccc1N2 | – | 8.84 µM (active)
4 | CS(=O)(=O)c1ccc([C@@H](CC2CCCC2)C(=O)Nc2cnccn2)cc1Cl | – | 63.5 µM (active)
5 | CCCCC(CC)C(=O)O (stereo unspecified) | inactive | –
6 | CN(Cc1cnc2nc(N)nc(N)c2n1)c1ccc(C(=O)N[C@@H](CCC(=O)O)C(=O)O)cc1 | – | 0.167 µM (active)
7 | O=C(CCCN1CCC(O)(c2ccc(Cl)cc2)CC1)c1ccc(F)cc1 | inactive | –
8 | CC(=O)Nc1ccc(O)cc1 | inactive | –
9 | OCC(CO)(CBr)CBr | inactive | –
10 | CCCCC=O | inactive | –
11 | CCC(C)c1ccccc1O (stereo unspecified) | inactive | –
12 | CCCCc1oc2ccccc2c1C(=O)c1cc(I)c(OCCN(CC)CC)c(I)c1 | – | 68.7 µM (active)
13 | CN(C)CCOC(c1ccccc1)c1ccccc1 | – | 58.4 µM (active)
14 | O=C(c1ccccc1)c1ccccc1 | inactive | –
15 | CCCCCCCCCCCCOS(=O)(=O)O | – | 80.5 µM (active)
16 | O=C1NS(=O)(=O)c2ccccc21 | inactive | –
